Only some compounds are listed: those with a hit (about 2.4% of all), similar ones and a draw of the others.
JNK3 blocker: JNK3 kinase activity inhibitors, primary screen, biochemical, human, purified enzyme; inhibition, % at 8 µM; Mitogen-activated protein kinase 10 (Homo sapiens), P53779; HTS; 60,000 tested, 0.61% active; in the data active = inhibition above about 17%;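 note: 0% = DMSO and 100% = reference inhibitor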
Target sequence (P53779 whole entry, looked up): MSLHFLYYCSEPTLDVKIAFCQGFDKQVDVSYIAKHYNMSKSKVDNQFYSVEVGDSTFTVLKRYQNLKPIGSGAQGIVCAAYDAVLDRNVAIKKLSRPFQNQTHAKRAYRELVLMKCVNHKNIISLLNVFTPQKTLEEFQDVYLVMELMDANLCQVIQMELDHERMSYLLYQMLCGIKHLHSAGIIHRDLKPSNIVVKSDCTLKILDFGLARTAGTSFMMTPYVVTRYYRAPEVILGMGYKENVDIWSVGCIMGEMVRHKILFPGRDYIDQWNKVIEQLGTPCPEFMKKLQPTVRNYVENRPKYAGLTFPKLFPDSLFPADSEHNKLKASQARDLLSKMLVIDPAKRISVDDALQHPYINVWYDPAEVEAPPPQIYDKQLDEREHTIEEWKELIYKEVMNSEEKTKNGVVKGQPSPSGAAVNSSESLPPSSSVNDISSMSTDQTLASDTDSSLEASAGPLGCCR
NFkB transloc pot: enhancers of NFkB p65 translocation in HUVEC – imaging, IL-1B stimulus, high-content imaging, primary screen; 94,000 tested, 0.3% active; AID 819, 2007; HUVEC IL-1B NFkB p65 nuclear translocation imaging; activation, % at 2 µM;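 active = activation above 40%, about the mean plus 3 SD, also judged a hit on visual image review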;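 note: percent activation is computed from the nuclear over cytoplasmic p65 intensity ratio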
NFkB transloc inh: inhibitors of IL-1B driven NFkB p65 nuclear import, primary screen, imaging, HUVEC, IL-1B stimulus, high-content imaging. 94,000 tested, 0.43% active. inhibition, % at 2 µM. HUVEC IL-1B NFkB p65 nuclear translocation imaging;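 active = inhibition above about 30% together with a positive call from visual inspection of the well image, limit read from the data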;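 note: nuclear over cytoplasmic p65 intensity ratio measured by imaging; 0% = IL-1B stimulated DMSO wells and 100% = unstimulated DMSO wells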
HUVEC tox IL1B: cytotoxicity in IL-1B stimulated HUVEC, primary screen, cytotoxicity control for IL-1B NFkB translocation project, imaging, Hoechst nuclear count, IL-1B stimulus; HUVEC cell count loss; cell count reduction, % at 2 µM; 94,000 tested, 0.41% active; AID 845, 2007;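 active = cell count reduction more than 3 SD above the screen-wide mean, cut at about 70% in these data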;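 note: normalized per plate to untreated control cells as the no-loss baseline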
FAK blocker: FAK kinase inhibitors, primary screen, biochemical | inhibition, %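 (tested at 7 µM)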 | 97,000 tested, 0.84% active | biochemical FAK kinase activity assay; in the data active = inhibition above about 19%;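 note: 0% = DMSO and 100% = reference compound high control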
PTK2B oligo ant: antagonists of Pyk2 self-association, primary screen, Q293 cells, FERM NanoBiT luminescence, HTS | Protein-tyrosine kinase 2-beta (Homo sapiens), Q14289 | active compounds read low | z-score (the deposit names both 25 µM and 10 µM) | 99,000 tested, 0.83% active;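 active = Z-score of -3 or lower, scaled per plate to the spread of control and sample wells; inactive = z-score above -3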;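 note: negative z-score means lost luminescence so less FERM oligomerization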
Numbers without * were called inactive; . = no result given.

SMILES	JNK3 blocker	NFkB transloc pot	NFkB transloc inh	HUVEC tox IL1B	FAK blocker	PTK2B oligo ant
Cc1cccc(N2CCN(c3nnnn3-c3ccccc3)CC2C)c1 (centres undefined)	.	-2	2	17	0	0.23
CN(C)c1ncc(C2=C(Cl)C(=O)C(N3CCCC3)=C(Cl)C2=O)s1	.	-7	7	-15	39*	-0.06
COc1ccc(OC(=O)CCCN2C(=O)c3ccccc3C2=O)cc1	.	6	-6	86*	-1	1.4
CCOC(=O)C1=C(C)OC(N)=C(C#N)C1c1cc2ccccc2nc1N1CCCCC1 (centres undefined)	22*	20	-20	-17	1	.
O=S(=O)(c1ccc2c(c1)OCCO2)N1CCC(c2nc3ccccc3s2)CC1	0	19	-19	8	-6	-3.1*
Cc1onc(-c2ccccc2Cl)c1C(=O)NCCn1c(C)cc2ccccc21	1	.	.	.	.	.
CC1CC(C)CN(S(=O)(=O)c2ccc(C(=O)Nc3nnc(-c4cccs4)o3)cc2)C1 (centres undefined)	-1	7	-7	4	2	-4.5*
COc1ccc2nc(SCC(N)=O)[nH]c2c1	0	-10	10	6	0	-0.42
CC1CCCN(C(=O)C2CCN(CC(C)c3ccccc3)CC2)C1 (centres undefined)	.	-2	2	18	0	-0.23
O=C(O)c1coc2ccccc12	6	57*	-57	-18	2	.
COc1ccc(S(=O)(=O)N(C)CC(=O)N2CCC(C)CC2)cc1Cl	-3	0	0	2	-2	0.54
CC1CCN(c2oc(-c3cccc4ccccc34)nc2C#N)CC1	-3	-100	100*	94*	-2	1.4
CSc1nc2ccc(Nc3nc(N4CCOCC4)nc(N4CCOCC4)n3)cc2s1	5	0	0	-10	-3	-3.4*
COc1cc(CNc2ccccc2SC)cc(OC)c1OC	.	17	-17	-2	1	0.78
O=C(CCCn1c(SCC(=O)c2ccc(Cl)cc2)nc2ccccc2c1=O)NCc1ccco1	.	-2	2	5	-3	-0.45
Cc1cccc2c1[nH]c1nc(N/N=C\c3ccco3)nnc12	.	0	0	-25	9	.
C=CCn1c(N)c(C(=O)NCc2cccnc2)sc1=S	6	8	-8	15	0	-0.5
CC(C)C(NC(=O)c1cccs1)c1nnc(SCC(=O)Nc2nccs2)n1C (centres undefined)	-5	8	-8	15	-2	-0.02
Cc1nn(-c2ccccc2)c(Cl)c1C(=O)OC(C)C(=O)NC(=O)NC1CCCCC1 (centres undefined)	.	4	-4	-24	5	-4.2*
CCOC(=O)CSc1nc2ccccc2c(=O)n1CCCCCC(=O)NCc1ccco1	23*	13	-13	-8	16	-0.48
Brc1ccc(C2=CC(c3cccs3)n3ncnc3N2)cc1 (centres undefined)	.	-8	8	-7	11	-3.5*
OCCCc1nc2n(n1)C(c1cccs1)C=C(c1ccc(Br)cc1)N2 (centres undefined)	.	-3	3	-3	2	.
CN(c1cccc(NC(=O)c2ccc(Cl)c(S(=O)(=O)Nc3ccccc3)c2)c1)S(C)(=O)=O	.	12	-12	-29	8	-3.9*
CS(=O)(=O)c1nc(-c2cccs2)cc(C(F)(F)F)n1	.	-31	31*	0	1	.
COc1ccccc1-n1cnnc1SCC(=O)Nc1cc(C(C)(C)C)nn1-c1ccccc1	5	7	-8	-12	6	1.8
O=C(CCCn1c(=S)[nH]c2ccccc2c1=O)NCc1ccco1	19*	13	-13	-38	-1	-0.01
Cc1ccc(N(CC(=O)Nc2ccccc2-c2ccccc2)S(=O)(=O)c2ccccc2)cc1	.	-7	6	1	2	-3.9*
NC(=S)n1[nH]c(-c2ccc([N+](=O)[O-])cc2)c(N=Nc2ccc(O)cc2)c1=O	.	2	-2	1	0	-3.6*
COc1ccc(CN(C(=O)CSc2nnc(-c3ccc(F)cc3)o2)c2ccc(F)cc2)cc1	1	.	.	.	.	-2.1
Cc1cc2nc(NC3=NCN(Cc4cccnc4)CN3)nc(C)c2cc1C	5	.	.	.	.	.
